Test results reported in PubChem BioAssay (EPA / NIEHS).
Results filed as inconclusive are left out. Activity calls are given as the source filed them. How the source made its calls, unless noted: active means hit-call score of the fitted dose curve at least 0.9, where 1 is the maximum; inconclusive means response in the unintended direction; inactive means score below 0.9.

Legend:
[1] = molecular target: human Peroxisome Proliferator-activated Receptor alpha (PPARa), PPARA (gene 5465) (UniProt Q07869); experiment: ATG_PPARa_TRANS: Attagene TRANS-FACTORIAL HepG2 Assay for human Peroxisome Proliferator-activated Receptor alpha (PPARa) (AID 2283001);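 on AC50: potency for gain of reporter signal over DMSO so agonist or activator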
human Peroxisome Proliferator-activated Receptor alpha (PPARa), PPARA (gene 5465), sequence (Q07869 whole entry, looked up, the tested form may be a part): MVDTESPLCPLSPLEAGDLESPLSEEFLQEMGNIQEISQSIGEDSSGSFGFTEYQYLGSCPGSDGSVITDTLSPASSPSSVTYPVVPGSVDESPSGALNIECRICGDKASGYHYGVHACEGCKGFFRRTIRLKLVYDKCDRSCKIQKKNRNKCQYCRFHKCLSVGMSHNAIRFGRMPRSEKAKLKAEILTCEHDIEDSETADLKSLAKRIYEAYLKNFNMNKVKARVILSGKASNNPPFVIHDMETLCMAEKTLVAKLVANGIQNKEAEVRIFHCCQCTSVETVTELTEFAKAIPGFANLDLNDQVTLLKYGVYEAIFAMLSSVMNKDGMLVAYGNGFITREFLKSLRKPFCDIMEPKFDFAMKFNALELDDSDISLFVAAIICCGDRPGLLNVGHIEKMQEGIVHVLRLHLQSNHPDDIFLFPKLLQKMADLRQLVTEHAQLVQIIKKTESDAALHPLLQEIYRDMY
How it was run: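 Exposure: 24 h, transiently transfected HepG2 cells. Endpoint: GAL4-UAS reporter mRNA, RT-PCR with capillary electrophoresis fluorescence. Baseline: DMSO; increases fitted.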

[2] = molecular target: human Peroxisome Proliferator-activated Receptor delta (PPARd), PPARD (gene 5467) (UniProt Q03181); experiment: ATG_PPARd_TRANS: Attagene TRANS-FACTORIAL HepG2 Assay for human Peroxisome Proliferator-activated Receptor delta (PPARd) (AID 2283002)
human Peroxisome Proliferator-activated Receptor delta (PPARd), PPARD (gene 5467), sequence (Q03181 whole entry, looked up, the tested form may be a part): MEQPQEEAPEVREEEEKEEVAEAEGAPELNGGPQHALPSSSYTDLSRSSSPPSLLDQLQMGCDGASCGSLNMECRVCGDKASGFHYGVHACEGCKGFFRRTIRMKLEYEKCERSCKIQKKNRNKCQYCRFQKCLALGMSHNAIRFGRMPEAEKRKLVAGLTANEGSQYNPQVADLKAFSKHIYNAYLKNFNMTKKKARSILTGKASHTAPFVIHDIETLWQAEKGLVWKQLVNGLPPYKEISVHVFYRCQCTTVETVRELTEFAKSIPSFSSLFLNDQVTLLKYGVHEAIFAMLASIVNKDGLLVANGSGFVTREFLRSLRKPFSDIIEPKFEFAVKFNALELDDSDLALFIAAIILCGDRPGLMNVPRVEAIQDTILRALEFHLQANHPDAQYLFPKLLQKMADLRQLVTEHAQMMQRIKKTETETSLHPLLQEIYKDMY
How it was run: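 Multiplexed trans-activation format: HepG2 liver cells expressing exogenous NR-Gal4 chimeras and GAL4-UAS reporters were exposed for 24 h. Reporter mRNA was detected by RT-PCR with capillary electrophoresis fluorescence; activity fitted as gain of signal relative to DMSO.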

[3] = read-out: Intercellular Adhesion Molecule 1 (ICAM1), ICAM1 (gene 3383); experiment: BSK_3C_ICAM1: BioMAP Diversity Plus: 3C Assay for Intercellular Adhesion Molecule 1 (ICAM1) Biomarker Activity (AID 2283003; active means hit-call score of the fitted dose curve at least 0.9, where 1 is the maximum; inactive means score below 0.9); details: primary human endothelial cells (HUVEC); actives raise or lower the signal
How it was run: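 ELISA read-out of ICAM-1; HUVEC (primary human), 3C system, 24 h post-dosing; bidirectional fit vs DMSO baseline.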

[4] = BSK_3C_Proliferation: Cell Proliferation Assessment in the BioMAP Diversity Plus: 3C Assay (AID 2283006; active means hit-call score of the fitted dose curve at least 0.9, where 1 is the maximum; inactive means score below 0.9;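 on AC50: potency may reflect either rise or fall in cell number versus DMSO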); details: primary human endothelial cells (HUVEC)
How it was run: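 HUVEC, sub-confluent; 48 h chemical exposure; 10% TCA fix, 0.1% SRB stain, A560 total protein. Gain or loss of signal fitted both directions vs DMSO control.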

[5] = molecular target: Peroxisome proliferator-activated receptor gamma (Homo sapiens) (UniProt P37231); experiment: ATG_PPARg_TRANS: Attagene TRANS-FACTORIAL HepG2 Assay for human Peroxisome Proliferator-activated Receptor-gamma (PPARg) (AID 2283007)
Peroxisome proliferator-activated receptor gamma (Homo sapiens), sequence (P37231 whole entry, looked up, the tested form may be a part): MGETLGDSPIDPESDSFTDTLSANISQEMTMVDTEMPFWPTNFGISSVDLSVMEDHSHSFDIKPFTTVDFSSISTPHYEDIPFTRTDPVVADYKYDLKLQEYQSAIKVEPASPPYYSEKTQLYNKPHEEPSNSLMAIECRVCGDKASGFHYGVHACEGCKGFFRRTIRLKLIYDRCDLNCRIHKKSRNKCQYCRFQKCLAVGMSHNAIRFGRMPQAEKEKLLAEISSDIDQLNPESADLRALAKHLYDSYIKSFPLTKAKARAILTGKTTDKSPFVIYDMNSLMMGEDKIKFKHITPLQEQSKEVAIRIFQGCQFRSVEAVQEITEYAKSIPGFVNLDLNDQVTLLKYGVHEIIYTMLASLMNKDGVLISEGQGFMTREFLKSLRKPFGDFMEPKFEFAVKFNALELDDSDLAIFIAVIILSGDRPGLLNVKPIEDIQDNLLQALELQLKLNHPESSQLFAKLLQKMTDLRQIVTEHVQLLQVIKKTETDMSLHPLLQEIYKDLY
How it was run: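 After 24 h of chemical exposure, transfected HepG2 cells carrying PPARγ-Gal4 chimera reporter constructs are lysed for RNA. Reporter transcripts are measured by RT-PCR and capillary electrophoresis with fluorescent labelling, and gain of signal is fitted versus DMSO.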

[6] = molecular target: Nuclear receptor subfamily 1 group I member 2 (Homo sapiens) (UniProt O75469); experiment: ATG_PXR_TRANS: Attagene TRANS-FACTORIAL HepG2 Assay for human Pregnane X Receptor (PXR) (AID 2283008)
Nuclear receptor subfamily 1 group I member 2 (Homo sapiens), sequence (O75469 whole entry, looked up, the tested form may be a part): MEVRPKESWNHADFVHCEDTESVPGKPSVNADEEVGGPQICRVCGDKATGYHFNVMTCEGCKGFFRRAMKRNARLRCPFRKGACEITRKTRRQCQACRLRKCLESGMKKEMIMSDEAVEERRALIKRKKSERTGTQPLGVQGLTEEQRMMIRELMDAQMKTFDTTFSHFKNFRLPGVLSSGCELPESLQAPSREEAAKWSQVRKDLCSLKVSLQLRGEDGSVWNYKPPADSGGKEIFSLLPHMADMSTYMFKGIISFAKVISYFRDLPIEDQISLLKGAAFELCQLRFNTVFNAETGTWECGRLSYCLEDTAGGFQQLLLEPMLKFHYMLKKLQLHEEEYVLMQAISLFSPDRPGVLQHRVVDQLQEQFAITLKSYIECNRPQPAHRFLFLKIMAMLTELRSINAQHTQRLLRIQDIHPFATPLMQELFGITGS
How it was run: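 HepG2 transfected (FuGene 6) with GAL4-UAS reporter units + PXR-Gal4 chimera; dosed 24 h. Total RNA → oligo(dT) RT → PCR → 6-FAM primer extension → HpaI cut → CE. Gain-of-signal vs DMSO.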

[7] = molecular target: human Retinoic Acid Receptor gamma (RARg), RARG (gene 5916) (UniProt P13631); experiment: ATG_RARg_TRANS: Attagene TRANS-FACTORIAL HepG2 Assay for human Retinoic Acid Receptor gamma (RARg) (AID 2283009)
human Retinoic Acid Receptor gamma (RARg), RARG (gene 5916), sequence (P13631 whole entry, looked up, the tested form may be a part): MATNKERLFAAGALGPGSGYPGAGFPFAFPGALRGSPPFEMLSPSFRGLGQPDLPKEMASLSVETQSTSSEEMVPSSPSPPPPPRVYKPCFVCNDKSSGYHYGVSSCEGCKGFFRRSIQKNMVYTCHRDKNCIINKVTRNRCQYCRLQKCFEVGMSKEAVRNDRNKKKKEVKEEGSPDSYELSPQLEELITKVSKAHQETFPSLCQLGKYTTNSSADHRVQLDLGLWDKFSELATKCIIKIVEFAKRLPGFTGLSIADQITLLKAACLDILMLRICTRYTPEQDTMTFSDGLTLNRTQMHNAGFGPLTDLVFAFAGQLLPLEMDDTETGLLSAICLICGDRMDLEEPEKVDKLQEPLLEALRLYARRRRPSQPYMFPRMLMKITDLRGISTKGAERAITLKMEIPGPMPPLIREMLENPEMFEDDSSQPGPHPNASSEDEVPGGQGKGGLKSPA
How it was run: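 Readout: reporter transcript levels via RT-PCR, 6-FAM primer-extension labelling, HpaI digestion and capillary electrophoresis. Cells: HepG2 carrying transfected RARg-GAL4 chimera plus UAS reporter set. Dosing 24 h; DMSO negative control.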

[8] = molecular target: human RAR-related Orphan Receptor beta (RORb), RORB (gene 6096) (UniProt Q92753); experiment: ATG_RORb_TRANS: Attagene TRANS-FACTORIAL HepG2 Assay for human RAR-related Orphan Receptor beta (RORb) (AID 2283010)
human RAR-related Orphan Receptor beta (RORb), RORB (gene 6096), sequence (Q92753 whole entry, looked up, the tested form may be a part): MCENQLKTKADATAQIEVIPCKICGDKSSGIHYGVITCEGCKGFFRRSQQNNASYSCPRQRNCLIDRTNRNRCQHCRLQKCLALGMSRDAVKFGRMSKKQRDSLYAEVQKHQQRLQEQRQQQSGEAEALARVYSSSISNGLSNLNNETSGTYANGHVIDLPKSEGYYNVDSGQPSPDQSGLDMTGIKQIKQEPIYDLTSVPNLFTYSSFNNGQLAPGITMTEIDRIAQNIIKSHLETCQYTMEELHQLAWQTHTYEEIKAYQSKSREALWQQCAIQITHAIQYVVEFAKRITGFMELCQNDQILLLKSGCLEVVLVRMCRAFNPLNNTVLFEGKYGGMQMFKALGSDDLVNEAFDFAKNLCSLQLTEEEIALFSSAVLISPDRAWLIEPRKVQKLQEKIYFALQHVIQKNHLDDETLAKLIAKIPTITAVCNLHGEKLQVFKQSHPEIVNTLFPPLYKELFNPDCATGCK
How it was run: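 HepG2, transient MRTU transfection (GAL4-UAS reporters, exogenous NR-Gal4 chimeras); 24 h compound exposure; total RNA → RT-PCR → 6-FAM primer extension → HpaI digest → CE fluorescence. Positive direction vs DMSO baseline.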

[9] = molecular target: Retinoic acid receptor RXR-alpha (Homo sapiens) (UniProt P19793); experiment: ATG_RXRa_TRANS: Attagene TRANS-FACTORIAL HepG2 Assay for human Retinoid X Receptor alpha (RXRa) (AID 2283012)
Retinoic acid receptor RXR-alpha (Homo sapiens), sequence (P19793 whole entry, looked up, the tested form may be a part): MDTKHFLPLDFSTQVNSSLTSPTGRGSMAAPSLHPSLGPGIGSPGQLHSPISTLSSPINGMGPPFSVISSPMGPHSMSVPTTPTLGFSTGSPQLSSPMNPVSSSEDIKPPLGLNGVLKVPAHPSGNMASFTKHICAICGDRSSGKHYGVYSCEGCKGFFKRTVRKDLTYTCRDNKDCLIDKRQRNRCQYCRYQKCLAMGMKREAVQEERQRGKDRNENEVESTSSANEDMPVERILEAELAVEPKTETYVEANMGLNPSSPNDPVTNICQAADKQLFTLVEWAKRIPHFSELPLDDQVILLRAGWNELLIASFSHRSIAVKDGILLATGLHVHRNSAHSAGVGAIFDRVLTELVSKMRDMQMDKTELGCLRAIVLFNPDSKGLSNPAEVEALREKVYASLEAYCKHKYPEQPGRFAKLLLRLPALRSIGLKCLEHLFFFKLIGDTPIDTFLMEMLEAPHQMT
How it was run: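 Read-out: fluorescent reporter-transcript fragments quantified by capillary electrophoresis after RT-PCR. Transiently transfected HepG2 cells carrying GAL4-UAS reporters and NR-GAL4 chimeras were exposed to chemical for 24 h; activity scored as increase over DMSO.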

[10] = molecular target: human Retinoid X Receptor beta (RXRb), RXRB (gene 6257) (UniProt P28702); experiment: ATG_RXRb_TRANS: Attagene TRANS-FACTORIAL HepG2 Assay for human Retinoid X Receptor beta (RXRb) (AID 2283013)
human Retinoid X Receptor beta (RXRb), RXRB (gene 6257), sequence (P28702 whole entry, looked up, the tested form may be a part): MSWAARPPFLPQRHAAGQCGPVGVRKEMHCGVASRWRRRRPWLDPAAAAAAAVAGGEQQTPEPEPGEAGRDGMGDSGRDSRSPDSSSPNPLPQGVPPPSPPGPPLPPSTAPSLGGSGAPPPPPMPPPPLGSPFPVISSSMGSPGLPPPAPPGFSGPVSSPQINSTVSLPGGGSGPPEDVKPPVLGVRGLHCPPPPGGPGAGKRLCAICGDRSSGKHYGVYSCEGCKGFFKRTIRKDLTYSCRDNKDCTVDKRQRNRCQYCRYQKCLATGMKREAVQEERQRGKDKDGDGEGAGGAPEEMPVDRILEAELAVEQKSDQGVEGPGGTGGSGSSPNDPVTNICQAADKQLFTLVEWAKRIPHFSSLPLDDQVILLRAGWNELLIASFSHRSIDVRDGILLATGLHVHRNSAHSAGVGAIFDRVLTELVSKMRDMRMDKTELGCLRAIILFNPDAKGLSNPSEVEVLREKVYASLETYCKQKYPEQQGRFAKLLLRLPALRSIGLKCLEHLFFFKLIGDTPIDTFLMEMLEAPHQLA
How it was run: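 Read-out: reporter mRNA induction via RT-PCR plus capillary electrophoresis fluorescence, analysed as signal increase relative to DMSO. Cells were human HepG2, transiently transfected with GAL4-UAS reporter constructs and chimeric receptor-Gal4 fusions, dosed for 24 h.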

[11] = molecular target: human Thyroid Receptor alpha (THRa1), THRA (gene 7067) (UniProt P10827); experiment: ATG_THRa1_TRANS: Attagene TRANS-FACTORIAL HepG2 Assay for human Thyroid Receptor alpha (THRa1) (AID 2283014)
human Thyroid Receptor alpha (THRa1), THRA (gene 7067), sequence (P10827 whole entry, looked up, the tested form may be a part): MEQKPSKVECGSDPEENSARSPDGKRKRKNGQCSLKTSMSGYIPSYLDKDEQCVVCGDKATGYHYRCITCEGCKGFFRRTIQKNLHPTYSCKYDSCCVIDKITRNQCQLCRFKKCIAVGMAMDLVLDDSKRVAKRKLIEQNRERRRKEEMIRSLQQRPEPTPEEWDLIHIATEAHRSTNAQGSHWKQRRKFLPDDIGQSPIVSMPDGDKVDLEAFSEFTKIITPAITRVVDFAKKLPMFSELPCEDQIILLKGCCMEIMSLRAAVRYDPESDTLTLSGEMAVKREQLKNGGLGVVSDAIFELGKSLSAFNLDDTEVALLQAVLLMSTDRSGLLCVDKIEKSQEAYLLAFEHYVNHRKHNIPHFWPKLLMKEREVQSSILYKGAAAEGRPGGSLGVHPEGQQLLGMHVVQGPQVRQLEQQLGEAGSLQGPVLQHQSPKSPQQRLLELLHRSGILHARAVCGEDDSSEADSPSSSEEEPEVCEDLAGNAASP
How it was run: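 Transient HepG2 transfection, NR-Gal4 chimera driving GAL4-UAS reporters; 24 h compound exposure; total RNA, oligo(dT) RT, PCR, fluorescent primer extension, capillary electrophoresis. Upward direction vs DMSO control.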

[12] = read-out: E-selectin (Homo sapiens) (UniProt P16581); experiment: BSK_3C_Eselectin: BioMAP Diversity Plus: 3C Assay for Eselectin Biomarker Activity (AID 2283015; active means hit-call score of the fitted dose curve at least 0.9, where 1 is the maximum; inactive means score below 0.9); details: primary human endothelial cells (HUVEC); actives raise or lower the signal
How it was run: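 HUVEC, 3C stimulation; compound exposure 24 h; E-selectin by ELISA; gain- or loss-of-signal fitted bidirectionally vs DMSO baseline.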

[13] = read-out: Interleukin-1 alpha (IL1a), IL1A (gene 3552); experiment: BSK_BE3C_IL1a: BioMAP Diversity Plus: BE3C Assay for Interleukin-1 alpha (IL1a) Biomarker Activity (AID 2283016; active means hit-call score of the fitted dose curve at least 0.9, where 1 is the maximum; inactive means score below 0.9); details: primary human bronchial epithelial cells; actives raise or lower the signal
How it was run: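 ELISA read-out of IL-1a from human lung bronchial epithelial primary cells, 24 h post-dose. Gain or loss of signal fitted relative to DMSO negative control.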

[14] = read-out: Monocyte Chemoattractant Protein-1 (MCP1), CCL2 (gene 6347); experiment: BSK_3C_MCP1: BioMAP Diversity Plus: 3C Assay for Monocyte Chemoattractant Protein-1 (MCP1) Biomarker Activity (AID 2283017; active means hit-call score of the fitted dose curve at least 0.9, where 1 is the maximum; inactive means score below 0.9); details: primary human endothelial cells (HUVEC); actives raise or lower the signal
How it was run: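 HUVEC, 3C system; 24 h chemical exposure; MCP-1 by ELISA; bidirectional curve fit vs DMSO baseline.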

[15] = read-out: Monocyte Chemoattractant Protein-1 (MCP1), CCL2 (gene 6347); experiment: BSK_4H_MCP1: BioMAP Diversity Plus: 4H Assay for Monocyte Chemoattractant Protein-1 (MCP1) Biomarker Activity (AID 2283018; active means hit-call score of the fitted dose curve at least 0.9, where 1 is the maximum; inactive means score below 0.9); details: primary human endothelial cells (HUVEC); actives raise or lower the signal
How it was run: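 HUVEC primary cells, 24 h post-dose, MCP-1 by ELISA. Gain or loss of signal fitted bidirectionally vs DMSO baseline. Cytotoxicity: SRB stain (0.1% after 10% TCA fixation), read 560 nm, parallel cultures.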

[16] = read-out: Human Leukocyte Antigen - DR isotype (HLADR), HLA-DRA (gene 3122); experiment: BSK_3C_HLADR: BioMAP Diversity Plus: 3C Assay for Human Leukocyte Antigen - DR isotype (HLADR) Biomarker Activity (AID 2283019; active means hit-call score of the fitted dose curve at least 0.9, where 1 is the maximum; inactive means score below 0.9); details: primary human endothelial cells (HUVEC); actives raise or lower the signal
How it was run: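 HUVEC, 3C stimulation, 24 h post-dose; HLA-DR by ELISA; bidirectional curve fit vs DMSO baseline; gain or loss of signal scored.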

[17] = read-out: Interleukin-8 (IL8), CXCL8 (gene 3576); experiment: BSK_3C_IL8: BioMAP Diversity Plus: 3C Assay for Interleukin-8 (IL8) Biomarker Activity (AID 2283020; active means hit-call score of the fitted dose curve at least 0.9, where 1 is the maximum; inactive means score below 0.9); details: primary human endothelial cells (HUVEC); actives raise or lower the signal
How it was run: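 HUVEC, 3C stimulation; 24 h compound exposure; IL-8 read by ELISA; gain or loss of signal fitted relative to DMSO control.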

[18] = molecular target: human Retinoic Acid Receptor beta (RARb), RARB (gene 5915) (UniProt P10826); experiment: ATG_RARb_TRANS: Attagene TRANS-FACTORIAL HepG2 Assay for human Retinoic Acid Receptor beta (AID 2283004)
How it was run: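 Readout is reporter mRNA induction: RNA reverse-transcribed, PCR-amplified, FAM-labelled, HpaI-cut and resolved by capillary electrophoresis. Transiently transfected HepG2 cells carrying exogenous NR–Gal4 chimeras were dosed for 24 h; activity fitted upward relative to DMSO.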

[19] = molecular target: Retinoic acid receptor alpha (Homo sapiens) (UniProt P10276); experiment: ATG_RARa_TRANS: Attagene TRANS-FACTORIAL HepG2 Assay for human Retinoic Acid Receptor alpha (RARa) (AID 2283005)
How it was run: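 HepG2 cells transiently transfected with multiple reporter units expressing chimeric RARα-GAL4 fusion, with GAL4-UAS-driven reporters. After 24 h compound exposure, reporter mRNA induction quantified by RT-PCR and capillary electrophoresis with fluorescent labeling; gain-of-signal fitted relative to DMSO control.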

[20] = molecular target: human RAR-related Orphan Receptor gamma (RORg), RORC (gene 6097) (UniProt P51449); experiment: ATG_RORg_TRANS: Attagene TRANS-FACTORIAL HepG2 Assay for human RAR-related Orphan Receptor gamma (RORg) (AID 2283011)
How it was run: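 Transient MRTU transfection of HepG2 (TRANS format, exogenous NR-Gal4 chimera). 24 h dosing. Total RNA → oligo(dT) RT → PCR → 6-FAM labelling → HpaI cut → CE. Gain vs DMSO.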

Measured: AC50

E-selectin (Homo sapiens), sequence (P16581 whole entry, looked up): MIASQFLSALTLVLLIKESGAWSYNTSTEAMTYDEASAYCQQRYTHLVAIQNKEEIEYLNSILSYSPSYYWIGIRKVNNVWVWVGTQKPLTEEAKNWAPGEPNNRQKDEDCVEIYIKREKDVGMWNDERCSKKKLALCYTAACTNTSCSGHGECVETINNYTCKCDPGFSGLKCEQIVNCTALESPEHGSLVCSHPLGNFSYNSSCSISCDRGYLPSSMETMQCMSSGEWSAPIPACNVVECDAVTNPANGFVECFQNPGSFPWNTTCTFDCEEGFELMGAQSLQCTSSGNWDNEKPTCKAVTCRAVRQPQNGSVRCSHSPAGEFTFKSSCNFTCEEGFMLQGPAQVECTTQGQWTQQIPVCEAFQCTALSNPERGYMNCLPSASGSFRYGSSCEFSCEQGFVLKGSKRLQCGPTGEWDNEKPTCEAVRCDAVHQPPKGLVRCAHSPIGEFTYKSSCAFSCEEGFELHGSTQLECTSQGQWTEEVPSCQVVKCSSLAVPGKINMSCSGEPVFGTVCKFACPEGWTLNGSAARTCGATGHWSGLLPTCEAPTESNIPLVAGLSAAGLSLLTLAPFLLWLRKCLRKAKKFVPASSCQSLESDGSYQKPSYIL

CCN(CC)CCNc1ccc(CNC=O)c2sc3ccc(OC)cc3c(=O)c12
active: [1] 0.878 µM | [3] 30.8 µM | [4] 13.8 µM | [5] 0.718 µM | [6] 0.228 µM | [9] 1.85 µM | [10] 0.45 µM | [12] 27.3 µM | [13] 29.3 µM | [14] 19.4 µM | [15] 20 µM | [16] 13.4 µM | [17] 16.4 µM
inactive: [2] | [7] | [8] | [11]

NC(=O)N1C(=O)C(C(=O)c2cc(Cl)cs2)c2cc(F)c(Cl)cc21 (centres undefined)
active: [4] 11 µM | [5] 2.71 µM | [6] 11 µM | [13] 7.87 µM | [14] 5.16 µM | [16] 13.4 µM
not listed: [2] | [10]
inactive: all other assays above

NC(=O)N(O)[C@@H]1C=C[C@H](Oc2cccc(Oc3ccc(F)cc3)c2)C1
active: [4] 9.97 µM | [5] 10.1 µM | [6] 7.33 µM
not listed: [8] | [9] | [11] | [19] | [20]
inactive: all other assays above

c1ccc2c(c1)Cc1ccccc1-2
active: [10] 61.7 µM
not listed: [2] | [8] | [11] | [18] | [19] | [20]
inactive: all other assays above

C[C@@H]1C[C@H]2[C@@H]3CCC4=CC(=O)C=C[C@]4(C)[C@@]3(F)[C@@H](O)C[C@]2(C)[C@@]1(O)C(=O)COP(=O)(O)O
not listed: [7] | [18] | [19]
inactive: all other assays above

FC(F)(I)C(F)(F)C(F)(F)C(F)(F)C(F)(F)C(F)(F)I
inactive: [2] | [20]
active: [1] 27.3 µM | [4] 12.9 µM [middle of 5 runs] | [5] 14.4 µM | [6] 33.4 µM | [10] 20.5 µM | [13] 30 µM [middle of 5 runs]

COC(=O)CCCCC(=O)OC
not listed: [5] | [7] | [8] | [18] | [20]
inactive: all other assays above
